# According to PubChem BioAssay (NCATS):
# Inconclusive results are not listed. Unmarked numbers belong to inactive results. The source made the active and inactive calls. Calls come from the whole dose curve; as a rule, active = well fitted cell-killing curve with a large enough effect; inconclusive = small, poorly fitted or top-dose-only effect, or effect the other way; inactive = no such curve, though single readings can be large or run the other way.
# Assay: Viability qHTS for spleen associated tyrosine kinase inhibitor (SYKi) drug resistant MV4-11 cells (AID 1963824); note: nearly all actives have a fitted effect of over 35% in size
# Conditions: SYKi-resistant MV4-11 viability, CellTiter-Glo, 72 h; series mostly up to 45 µM; viability, % of control: at the top concentration
# Outline: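 SYK-inhibitor-resistant MV4-11 AML cells were seeded at 500 per well onto compound and cultured 72 hours (37 °C, 5% CO2). CellTiter-Glo was then added, and after 10 min at room temperature, luminescence gave viability.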
# Potency is the fitted concentration of half-maximal effect.
SMILES,Potency,"viability, % of control"
CCCCC(=O)N1c2ccccc2NC2=C(C(=O)CCC2)C1c1ccccc1Cl (stereo unspecified),8.2 µM (active),–
CC1CC(C(O)C(C)(C)O)OC2CC3(C)C4(C)CCC5C(C)(C)C(=O)CCC5(C)C4CCC3(O)C12O (stereo unspecified),11.2 µM (active),–
OC[C@H]1O[C@@H](O[C@H]2[C@H](OCc3ccccc3)O[C@H](CO[C@@H]3OC[C@@H](O)[C@H](O)[C@H]3O)[C@@H](O)[C@@H]2O)[C@H](O)[C@@H](O)[C@@H]1O,–,72.1% [at 17.3 µM]
CCCCCCCCCCCCCCCCOP(=O)([O-])OCC[N+](C)(C)C,21.1 µM (active),–
COC1CC(O[C@H]2CC[C@@]3(C)C(=CC[C@]4(O)C3[C@H](O)[C@@H](O)[C@]3(C)[C@@H]([C@H](C)O)CC[C@@]34O)C2)OC(C)C1OC1CC(OC)C(OC2CC(OC)C(OC3OC(C)C(OC4OC(CO)C(O)C(O)C4O)C(OC)C3O)C(C)O2)C(C)O1 (stereo partly specified),–,76.2% [at 9.25 µM]
O=S(=O)(c1cccc2c(Cl)cccc12)N1CCCNCC1,20.6 µM (active),–
COc1cc(O)c2c(=O)c(O)c(-c3ccc(O)c(O)c3)oc2c1,8.2 µM (active),–
N#Cc1ccc(-c2cnc3[nH]cc(NC(=O)c4cccnc4)c3c2)cc1,0.92 µM (active),–
Cc1ccc(Cl)c(Nc2ccccc2C(=O)O)c1Cl,15 µM (active),–
C[C@@H]1O[C@@H](O[C@H]2CC[C@@]3(C)C(CC[C@]4(C)C3CC=C3[C@@H]5CC(C)(C)CC[C@]5(C(=O)O[C@@H]5O[C@H](CO)[C@@H](O)[C@H](O)[C@H]5O)CC[C@]34C)[C@]2(C)CO)[C@H](O)[C@H](O[C@@H]2O[C@H](CO)[C@@H](O)[C@H](O)[C@H]2O)[C@H]1O (stereo partly specified),3.9 µM (active),–
CC(O)/C=C/C1C(C)C(O[C@@H]2O[C@H](CO)[C@@H](O)[C@H](O)[C@H]2O)C(O)CC1(C)C (stereo partly specified),–,101%
